Consider 54 molecules from ChEMBL document CHEMBL4513216, “Probing the Open Global Health Chemical Diversity Library for Multistage-Active Starting Points for Next-Generation Antimalarials” (ACS Infect Dis, 2020).

In all, about 69,000 compounds went through this assay and about 8,600 (12%) showed an effect of 50% or more. Many of the other results were omitted from the sample, so strong results are more common in it than they were.

In this experiment the test system is Plasmodium berghei. The experiment can be described thus: Screen against P. berghei liver stage (PbLuc), transformed with Luciferase, at 10uM. It is filed as functional, HepG2. The conditions noted are these: tested at 10 uM.
As to `CN1CCC2(CCN(Cc3nccs3)CC2)C1=O`, the INHIBITION came to 7.15%. On to `CNc1ccc(CC2CCCN(C(=O)c3scnc3C)C2)nn1` (centres undefined), for which the INHIBITION was 26.3%. As to `CCC1=N[C@@]2(CC[C@@H]3CN(CC)C[C@@H]32)C(=O)N1C`, the INHIBITION is 23.1%.

With `CCc1noc(C(C)N(C)CC(=O)Nc2cccc(C)c2C)n1` (centres undefined), the INHIBITION is recorded as 41.4%. The value for `CCCc1nnc(N2CCC3(CC2)CC(=O)NC(=O)C3)o1` was -10.2%; that for `Cc1nc(C)n(CC2CCCN2Cc2nc(N)c3ccccc3n2)n1` (centres undefined) was 59.7%.

For the molecule `CC(SCC(=O)N(C)CC(=O)NC1CC1)c1ccc(F)c(F)c1` (centres undefined), the INHIBITION worked out at -18.9%. As for `Cc1nc2c(c(NCCCN3CCOCC3)n1)CCN(C)C2`, the figure is 59.7%; as for `Cc1nc(COCc2cnc3n2CCN(CC2CCC2)C3C)cs1` (centres undefined), 50.2%; as for `CC(=O)N1CCc2cc(Cl)cc(Cl)c2C1`, 37.7%. On to `COC(=O)c1ccoc1CN(C)Cc1ccccc1`, for which the INHIBITION is listed as 37.1%.

With `CC(C)NC(=O)NCCCc1cccc(F)c1`, the INHIBITION came to 12.2%. Consider `O=C(c1ccco1)N1CCc2ncnc(Oc3cccnc3)c2CC1`, for which the INHIBITION is 29%. As for `CC(NCc1ccc(OCC(N)=O)cc1)c1ccc(Cl)cc1Cl` (centres undefined), the figure is 32.2%. For `CC(C)NC(=O)NC[C@H]1OC[C@@H](NCc2ccncc2)[C@@H]1O`, the INHIBITION was determined as -48.1%.

For `Cc1nc(CN2CCCC2c2c(C)nn(C)c2Cl)oc1C` (centres undefined), the INHIBITION turned out to be 18.2%. Take `CS(=O)(=O)N1C[C@@H]2CCN(C(=O)c3ccco3)[C@@H]2C1`: the INHIBITION is 24.9%. Consider `CC(=O)N1CCOCC(Cc2ccc3c(ccn3C)c2)C1` (centres undefined), for which the INHIBITION amounted to -20.265%.

Take `CCN(CC)C(=O)[C@@H]1C[C@@H](NC(=O)c2cccn2C2CC2)CN1C`: the INHIBITION is 20.5%. As for `CC(C)C(C)NC(=O)c1cc(Br)c2c(c1)OCCO2` (centres undefined), the INHIBITION is on record as 23.5%.

As to `CN(C)Cc1cnc2n1CCN(C(=O)Cc1ccc(F)cc1)CC2`, the INHIBITION stood at 52.6%. The value for `CC(=O)N1C[C@@H](c2ccsc2)[C@@H]2CN(Cc3ccccc3C)CC[C@@H]21` was 64.9%; that for `CSc1ncc(Cl)c(C(=O)NC(Cc2ccccc2)C(=O)O)n1` (centres undefined) was 36.7%. Turning to `Cc1ccc(N2CC[C@H]3OCC[C@@]3(C(=O)N(C)C)C2)nn1`, the INHIBITION is listed as 24.3%. The value for `Cc1noc(C)c1CN1CCN(c2ccnc(-c3ccccc3)n2)CC1` was 62.5%; that for `CS(=O)(=O)NC[C@]12COC[C@H]1CN(Cc1ccc3c(c1)OCO3)C2` was 38.5%. Turning to `COCCNC(=O)c1cnc(N(C)C)nc1C`, the INHIBITION is listed as 14.2%. The value for `CCc1nc(C2CCCN2Cc2cc(C)nc3ccccc23)no1` (centres undefined) was 60.75%; that for `COc1ccc(OC2CCN(C(=O)c3ccc(C)[nH]c3=O)CC2)cc1` was 29.85%.

With `O=C1CCCN1Cc1ncn2c1CN(Cc1cccs1)CCC2`, the INHIBITION is on record as 21.8%. As for `COc1cccc(S(=O)(=O)N2CCCc3c(OC)nn(C)c3C2)c1`, the figure is 18.5%.

`Cc1cn(-c2ccccc2)nc1NS(=O)(=O)c1cc(C(=O)O)sc1C`: the INHIBITION is 8.38%. As for `O=C(NC1CC1)[C@H]1C[C@H]2OCC[C@H]2N(Cc2ccc3ccccc3n2)C1`, the figure is 38.1%; as for `Cc1cccnc1[C@H](C)NC(=O)c1cccc(CC2CCNCC2)c1`, 15%. On to `O=C(O)C1(Cc2cccc(-c3cccs3)c2)CCCNC1` (centres undefined), for which the INHIBITION is recorded as 29.05%.

For the molecule `Cc1nccn1CCN(C)C(=O)C1CCN(C(=O)C2CCC2)CC1`, the INHIBITION came out at 16.9%. For `COc1ccc(OCCN2CCCN(Cc3noc(C)n3)CC2)cc1`, the INHIBITION is reported as 4.52%. Take `COc1ccc(C2Nc3cc(Cl)ccc3C3=NCCN32)cc1OC` (centres undefined): the INHIBITION was 72.8%.

In the case of `Cc1nn(C)cc1S(=O)(=O)NCC(c1ccccc1Cl)N1CCCC1` (centres undefined), the INHIBITION was determined as 13.5%.

With `N#Cc1cccc(OC23CCCN(CC2)C3)c1` (centres undefined), the INHIBITION turned out to be 21.2%. Take `c1cncc(-c2nnc(C3(c4ccc5c(c4)OCO5)CCOCC3)o2)c1`: the INHIBITION was 72.2%. As for `COc1nn(C)cc1C(=O)NCC1(O)CCc2ccccc2C1` (centres undefined), the figure is 36.5%. Take `O=S(=O)(c1cnccc1N1CCN(CCO)CC1)N1CCOCC1`: the INHIBITION came to 36.8%. The value for `CC(C)CCc1n[nH]c(C(=O)O)c1Br` was 11.7%.

Consider `Cn1cccc1C(=O)N1CC[C@H]2C[C@@H](c3ccncn3)O[C@@H]2C1`, for which the INHIBITION is listed as 41.5%. The value for `CC(=O)Nc1ccc(-n2ccc3nc(N4CCCC4)ncc3c2=O)cc1` was 80.5%; that for `CN(C)CCO[C@@H]1CC[C@H]2[C@H]1OCCN2C(=O)c1ccc(F)cc1` was 42.1%. The value for `Cc1nccn1CCCN1CCCC(c2ccccc2)C1` (centres undefined) was 49.4%; that for `Cn1cnc2c1C(C(=O)N1CCCO1)N(C(=O)c1ccccc1)CC2` (centres undefined) was 70.4%; that for `CC(OCC1CC1)C(=O)N1CCCN(Cc2cnn(C)c2)CC1` (centres undefined) was 60.5%.

Consider `Cc1ccc(OCC(C)NC(=O)CN(C)c2ccc(C#N)cn2)cc1` (centres undefined), for which the INHIBITION is 8.38%.

As for `Cc1ccc(CN2CCC3(CC2)C(=O)N(CC(C)C)CCN3C)o1`, the INHIBITION is 39.5%. The value for `CCC(C)N1Cc2c(C(=O)N3CCCC3)nn(C)c2C1` (centres undefined) was 23.1%. As to `Cc1nc(NC(=O)C2(C)CN(C)CCO2)sc1C` (centres undefined), the INHIBITION is 4.3%.
